A short description of assay [1]: ATG_CMV_CIS: Attagene CIS-FACTORIAL HepG2 Assay for human CMV (Internal Marker) (AID 2282928).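 Note: endpoint acts as a background internal control marker rather than a target.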 The following applies: HepG2 CMV promoter reporter, transcription factor profiling; actives raise or lower the signal. Put shortly: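 Endogenous transcription factor activity read in HepG2 via transfected cis-promoter reporter units. After 24 h dosing, reporter mRNA measured by RT-PCR/capillary electrophoresis; gain or loss of signal fit relative to DMSO.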

The nature of assay [2]: ATG_DR4_LXR_CIS: Attagene CIS-FACTORIAL HepG2 Assay for human Liver X Receptor (LXR), DR4 submotif (AID 2282929). The following applies: HepG2 Attagene DR4 cis-reporter, mRNA transcription; actives raise or lower the signal. A digest of the protocol: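 Total RNA from 24 h-treated, MRTU-transfected HepG2 cells underwent reverse transcription, PCR, fluorescent primer extension and restriction digestion before capillary electrophoresis. Both increases and decreases in reporter signal were fitted against DMSO.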

A short description of assay [3]: ATG_AP_2_CIS: Attagene CIS-FACTORIAL HepG2 Assay for human Activator Protein 2 (AP-2) (AID 2282932). The settings on record: HepG2 AP-2 cis-reporter, Attagene transcription factor profiling; actives raise or lower the signal. Put shortly:
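HepG2 cells transiently transfected with cis-element reporter units and exposed for 24 h. Reporter mRNA measured by RT-PCR, FAM labelling, HpaI digestion and capillary electrophoresis. Changes in either direction fitted relative to DMSO.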

The target of assay [4] is Transcription factor E2F1 (Homo sapiens) (UniProt Q01094). Description: ATG_E2F_CIS: Attagene CIS-FACTORIAL HepG2 Assay for human E2F Transcription Factor 1 (AID 2282935). The following applies: HepG2 Attagene cis-reporter, E2F reporter RNA transcripts; actives raise or lower the signal. Put shortly:
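Endogenous E2F1 activity read through cis-promoter reporter units transfected into HepG2. After 24 h compound treatment, reporter mRNA measured by RT-PCR, HpaI digestion and capillary electrophoresis. Bidirectional fit versus DMSO.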

The nature of assay [5]: ATG_M_61_CIS: Attagene CIS-FACTORIAL HepG2 Assay for M61 Transcription Factor (Internal Marker) (AID 2282937). The settings on record: HepG2 Attagene CIS-FACTORIAL M61 internal marker reporter; actives raise or lower the signal. A digest of the protocol: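 Transfect HepG2 with MRTUs; dose 24 h; isolate RNA; reverse-transcribe with DNase I treatment; PCR-amplify, FAM-label and cut with HpaI for 2 h at 37 C; resolve by CE. Bidirectional fitting against DMSO.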

Assay [6] in a line: ATG_EGR_CIS: Attagene CIS-FACTORIAL HepG2 Assay for human Early Growth Response 1 (EGR1) (AID 2282938). The following applies: HepG2 Attagene CIS-FACTORIAL EGR reporter mRNA; actives raise or lower the signal. Put shortly: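 After a 24 h treatment of transiently transfected HepG2 cells, total RNA was reverse-transcribed and reporter sequences PCR-amplified, labelled and run on capillary electrophoresis. Reporters sit under cis-regulatory promoters sensing endogenous factors.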

Assay [7] is described as follows: ATG_Ets_CIS: Attagene CIS-FACTORIAL HepG2 Assay for human Erythroblast Transformation Specific (ETS) (AID 2282941). The settings on record: HepG2 ETS cis-reporter transcription, actives raise or lower the signal. Put shortly: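 Steps: transfect HepG2 with multiple reporter units; treat compound 24 h; isolate RNA, DNase-treat, reverse-transcribe; PCR-amplify, label with 6-FAM, digest with HpaI; separate by capillary electrophoresis. Activity fitted both directions versus DMSO.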

The target in assay [8] is Hepatocyte nuclear factor 3-beta (Homo sapiens) (UniProt Q9Y261). Briefly: ATG_FoxA2_CIS: Attagene CIS-FACTORIAL HepG2 Assay for human Forkhead box A2 (FOXA2) (AID 2282942). The settings on record: HepG2 cis-reporter transcription factor activity, 24 h; actives raise or lower the signal. Put shortly:
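24 h dosing of HepG2 bearing cis-reporter constructs; mRNA readout by RT-PCR/CE fluorescence; bidirectional fit, DMSO baseline.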

Assay [9] can be described thus: ATG_FoxO_CIS: Attagene CIS-FACTORIAL HepG2 Assay for human Forkhead box O (FoxO) (AID 2282943). The settings on record: HepG2 Attagene cis-reporter, FoxO element, mRNA; actives raise or lower the signal. Put shortly:
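Read-out: fluorescence of 6-FAM-labelled reporter cDNA fragments resolved by capillary electrophoresis. Transiently transfected HepG2 cells were dosed for 24 h; activity fitted in both directions relative to DMSO controls.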

Assay [10] is described as follows: ATG_GATA_CIS: Attagene CIS-FACTORIAL HepG2 Assay for human GATA Binding Protein (AID 2282944). The settings on record: HepG2 GATA cis-element reporter, Attagene multiplex mRNA; actives raise or lower the signal. A digest of the protocol: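 DMSO serves as negative control and baseline for bidirectional fitting of reporter mRNA changes. HepG2 cells bearing transiently transfected cis-promoter reporters were exposed 24 h; transcripts detected via RT-PCR and capillary electrophoresis.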

The nature of assay [11]: ATG_ISRE_CIS: Attagene CIS-FACTORIAL HepG2 Assay for human Interferon Regulatory Factor 1 (IRF1) binding to an Interferon-Stimulated Response Element (ISRE) (AID 2282948). The settings on record: HepG2 ISRE cis-reporter (Attagene), mRNA transcription readout; actives raise or lower the signal. A digest of the protocol:
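Transfected HepG2 (multiple reporter transcription units, cis elements) dosed 24 h. RNA → oligo(dT) RT → PCR → 6-FAM primer extension → HpaI → CE. DMSO = negative control/baseline.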

A short description of assay [12]: ATG_M_32_CIS: Attagene CIS-FACTORIAL HepG2 Assay for M32 Transcription Factor (Internal Marker) (AID 2282949).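 Note: background control marker of the multiplexed CIS panel rather than a real target.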 The settings on record: HepG2 Attagene cis-factorial M32 reporter, mRNA; actives raise or lower the signal. Put shortly: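 Fluorescent capillary electrophoresis peaks of HpaI-digested, FAM-labelled RT-PCR reporter products give the signal. Source: transiently transfected human liver HepG2 cells, 24 h after chemical dosing; bidirectional fitting against DMSO.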

Assay [13] in a line: ATG_MRE_CIS: Attagene CIS-FACTORIAL HepG2 Assay for human Metal Responsive Element (MRE) (AID 2282954). The settings on record: HepG2 MRE cis-reporter transcription, Attagene multiplex; actives raise or lower the signal. Put shortly: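 HepG2 cells transiently transfected with cis-element-driven reporter units; mRNA measured 24 h after dosing. Reporter transcripts quantified by RT-PCR, FAM labelling, HpaI digestion and capillary electrophoresis; bidirectional fit versus DMSO.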

Assay [14] deals with Paired box protein Pax-6 (Homo sapiens) (UniProt P26367). Description: ATG_Pax6_CIS: Attagene CIS-FACTORIAL HepG2 Assay for human Paired Box 6 (PAX6) (AID 2282956). The following applies: HepG2 CIS-FACTORIAL PAX6 reporter transcription, RNA readout; actives raise or lower the signal. Put shortly:
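Transient MRTU transfection of HepG2 → compound exposure 24 h → TriZol RNA, oligo(dT) RT → PCR, 6-FAM primer extension, HpaI cut → capillary electrophoresis; activity fitted both directions against DMSO.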

Assay [15] in a line: ATG_PXRE_CIS: Attagene CIS-FACTORIAL HepG2 Assay for human Pregnane X Receptor Element (PXRE) (AID 2282957). The following applies: HepG2 Attagene CIS-FACTORIAL PXRE reporter, mRNA; actives raise or lower the signal. Put shortly: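 Transiently transfected HepG2 cells were dosed and incubated for 24 h. RNA was then isolated, DNase-treated, reverse-transcribed and reporter sequences amplified. Labeled, HpaI-digested fragments were quantified by capillary electrophoresis against DMSO.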

The nature of assay [16]: ATG_Sox_CIS: Attagene CIS-FACTORIAL HepG2 Assay for human SRY-box transcription factor (SOX) (AID 2282960). The following applies: HepG2 Attagene cis-factorial SOX reporter, mRNA; actives raise or lower the signal. Put shortly: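 HepG2, cis reporter units, 24 h exposure. Reporter mRNA: RT-PCR → FAM labelling → HpaI → CE fluorescence. Bidirectional fit vs DMSO.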
Assay [17] is described as follows: ATG_SREBP_CIS: Attagene CIS-FACTORIAL HepG2 Assay for human Sterol Regulatory Element Binding (SREBP) (AID 2282962). The settings on record: HepG2 Attagene cis-factorial SREBP reporter, mRNA; actives raise or lower the signal. A digest of the protocol:
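Transfected HepG2 (cis-regulated reporter library, endogenous TFs) → compound 24 h → total RNA → oligo(dT) RT → reporter-specific PCR → FAM primer extension, HpaI cut → CE fluorescence. Fit bidirectional vs DMSO.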

A short description of assay [18]: ATG_TCF_b_cat_CIS: Attagene CIS-FACTORIAL HepG2 Assay for human T-Cell-Factor with beta-catenin (TCF/b-cat) (AID 2282965). The settings on record: HepG2 TCF/beta-catenin cis-reporter transcription, actives raise or lower the signal. Put shortly: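 HepG2, transient MRTU transfection, cis-element-driven reporters (endogenous TFs). 24 h compound exposure. Readout: reporter mRNA by RT-PCR + 6-FAM primer extension, HpaI digest, capillary electrophoresis. Gain/loss fit vs DMSO baseline.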

The nature of assay [19]: ATG_TAL_CIS: Attagene CIS-FACTORIAL HepG2 Assay for human TAL Basal Promoter (AID 2282966).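 Note: background control endpoint measuring basal TAL promoter reporter mRNA not a specific factor.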 The following applies: HepG2 Attagene cis-factorial TAL promoter reporter; actives raise or lower the signal. Put shortly:
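Readout: reporter mRNA, fluorescence by CE. System: HepG2, transient multi-reporter transfection, endogenous TF activity. Exposure: 24 h. Analysis: bidirectional, DMSO-normalized; background control.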

Assay [20] in a line: ATG_TGFb_CIS: Attagene CIS-FACTORIAL HepG2 Assay for human Transforming Growth Factor (TGF) (AID 2282967). The following applies: HepG2 Attagene CIS TGFb reporter, mRNA transcription; actives raise or lower the signal. A digest of the protocol:
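Transcript-level reporter readout: HepG2 transfectants, 24 h exposure, RNA to cDNA, reporter-specific PCR, fluorescent primer extension, capillary sizing against ROX standards. Gain- or loss-of-signal relative to DMSO.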

Activity calls are given as the source filed them. Rule for the calls: active = hit-call score of the fitted dose curve at least 0.9, where 1 is the maximum; inactive = score below 0.9.

Sequence of Paired box protein Pax-6 (Homo sapiens) (P26367 whole entry, looked up): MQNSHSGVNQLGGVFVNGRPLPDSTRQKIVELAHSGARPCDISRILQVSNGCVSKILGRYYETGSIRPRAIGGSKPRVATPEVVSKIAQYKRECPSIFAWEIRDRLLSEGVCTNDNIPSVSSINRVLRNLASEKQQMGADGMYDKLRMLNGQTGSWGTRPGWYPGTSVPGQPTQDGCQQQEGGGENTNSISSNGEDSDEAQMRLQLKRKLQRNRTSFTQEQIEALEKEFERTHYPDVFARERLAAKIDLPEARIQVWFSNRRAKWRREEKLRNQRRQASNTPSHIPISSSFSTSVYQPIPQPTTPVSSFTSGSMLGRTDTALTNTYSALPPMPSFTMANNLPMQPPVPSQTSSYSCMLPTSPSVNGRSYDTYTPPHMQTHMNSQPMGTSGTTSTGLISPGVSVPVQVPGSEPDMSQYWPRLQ
Sequence of Hepatocyte nuclear factor 3-beta (Homo sapiens) (Q9Y261 whole entry, looked up): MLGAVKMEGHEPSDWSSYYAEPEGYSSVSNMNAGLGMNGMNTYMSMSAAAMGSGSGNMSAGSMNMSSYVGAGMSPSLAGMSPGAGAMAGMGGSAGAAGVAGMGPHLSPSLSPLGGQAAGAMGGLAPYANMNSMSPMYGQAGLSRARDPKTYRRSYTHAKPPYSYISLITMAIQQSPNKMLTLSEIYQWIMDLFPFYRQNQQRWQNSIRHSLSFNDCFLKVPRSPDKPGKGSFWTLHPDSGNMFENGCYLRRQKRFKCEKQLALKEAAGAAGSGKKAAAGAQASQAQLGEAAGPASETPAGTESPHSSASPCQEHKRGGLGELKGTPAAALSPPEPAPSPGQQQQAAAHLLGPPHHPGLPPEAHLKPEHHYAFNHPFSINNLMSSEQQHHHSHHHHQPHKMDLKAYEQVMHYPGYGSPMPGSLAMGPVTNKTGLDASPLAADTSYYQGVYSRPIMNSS
Sequence of Transcription factor E2F1 (Homo sapiens) (Q01094 whole entry, looked up): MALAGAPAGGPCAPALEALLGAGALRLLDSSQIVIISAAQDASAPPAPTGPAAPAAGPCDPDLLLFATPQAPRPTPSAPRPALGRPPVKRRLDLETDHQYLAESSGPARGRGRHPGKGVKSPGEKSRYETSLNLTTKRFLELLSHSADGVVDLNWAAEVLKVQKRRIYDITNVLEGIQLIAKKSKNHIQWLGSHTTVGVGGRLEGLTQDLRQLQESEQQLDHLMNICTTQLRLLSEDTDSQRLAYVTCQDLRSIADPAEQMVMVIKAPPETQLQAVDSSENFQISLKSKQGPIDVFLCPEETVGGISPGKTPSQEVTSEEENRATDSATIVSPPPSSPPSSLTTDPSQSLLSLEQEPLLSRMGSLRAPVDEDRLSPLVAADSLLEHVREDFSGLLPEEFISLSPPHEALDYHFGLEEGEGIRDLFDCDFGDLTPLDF

With `COc1cc(OC)nc(Oc2cccc(Oc3nc(OC)cc(OC)n3)c2C(=O)O)n1`, the compound was classed as inactive in [1], in [2], in [3], in assay [4], in [5] and in assay [6]. Besides, the call in assay [7], in [8], in assay [9], in assay [10], in [11] and in [12] was inactive. The outcome in assay [13], in assay [14], in assay [16], in [17], in [18] and in [19] was inactive. In assay [20], the result was inactive. Besides, the AC50 in assay [15] was 56 µM (active).
In the case of `[CH3][Sn]([CH3])([Cl])[Cl]`, the call in assay [1], in assay [2], in [3], in assay [4], in assay [5] and in assay [6] was inactive. The result in assay [7], in [8], in assay [9], in [10], in assay [11] and in assay [12] was inactive. Also, the call in [13], in [14], in [15], in assay [16], in [17] and in assay [18] was inactive. The result in assay [19] and in assay [20] was inactive.
As to `Cc1ncc(C[n+]2csc(CCO)c2C)c(N)n1`, the compound was called inactive in assay [1], in assay [2], in [3], in assay [4], in assay [5] and in assay [6]. Further, the compound was classed as inactive in [7], in assay [8], in [9], in assay [10], in assay [11] and in assay [12]. Moreover, the compound was classed as inactive in [13], in assay [14], in assay [15], in assay [16], in [17] and in assay [18]. Besides, the compound was called inactive in assay [19] and in [20].

For the origin of these results see PubChem BioAssay (EPA / NIEHS).
